# Screening results as filed in PubChem BioAssay.
# BoNT-F LC inh: BoNT F light chain protease inhibition; Multiplex microsphere protease cleavage assay, flow cytometry; 0.22% of 360,000 active; inhibition, % at 10 µM; AID 588497; in the data active = inhibition above about 35%, passing the limit was not always enough; inconclusive = no clear call, values can overlap the other calls; note: plate controls were buffer without enzyme for full effect and enzyme alone for no effect
# Autofluor counter: compound fluorescence in toxin protease inhibitor counterscreen; compound autofluorescence counterscreen, microsphere flow cytometry; stronger effect = higher value; fluorescence intensity (concentration not given with the values); 3.1% of 360,000 active; in the data active = fluorescence intensity above about 16000; inconclusive = no clear call, values can overlap the other calls
# Anthrax LF inh2: anthrax lethal factor protease inhibition; inhibition, % at 10 µM; 0.12% of 360,000 active; P15917; multiplex microsphere protease cleavage assay, LF; AID 588501; note: plate controls were buffer without enzyme for full effect and enzyme alone for no effect
# BoNT A protease: BoNT A light chain protease inhibition; 0.17% of 360,000 active; multiplex microsphere protease substrate cleavage, flow cytometry; AID 588499; inhibition, % at 10 µM; note: plate controls were buffer without enzyme for full effect and enzyme alone for no effect
# Starred values were filed as active, the others as inactive; ? = inconclusive. Hits are enriched below; roughly 3.5% of the tested compounds scored in any of these assays. Cut-off read from the data, not from the text of the source, unless noted: active = inhibition above about 30%; inconclusive = no clear call, values can overlap the other calls; inactive = below that.
SMILES,BoNT-F LC inh,Autofluor counter,Anthrax LF inh2,BoNT A protease
O=[N+]([O-])c1ccc(N2CCCCC2)c2ncccc12,-2,4631,-4,3
Nc1ncnc2c1C(c1ccccc1)c1c(ccc3ccccc13)O2 (stereo not drawn),-7,3101,-4,0
CC(C(=O)NC(=O)NC1CCCCC1)N1CCN(C(c2ccccc2)c2ccccc2)CC1 (stereo not drawn),-7,16823*,-7,-2
C=C1CCC2C(C)(C(=O)O)CCCC2(C)C1CCC(CO)CCO (stereo not drawn),-1,5364,2,0
CCN(CC)C(=O)c1ccc(NC(=O)Cn2nc(C)c3ccccc3c2=O)cc1,3,22310*,-4,?
CCCCCCCCCCOC(=O)c1csc2nnsc12,-3,20631*,-2,?
O=C(NNC(=S)Nc1ccccc1)C1CC1,-4,5187,-2,0
Clc1ncnc2c1oc1ccccc12,-44,4242,1,-1
Cc1cccc(OCCCC(=O)N2CCCCCC2)c1C,-33,3955,-2,-6
Cc1ccc(-c2nnc(SCC(=O)NNC(=O)COc3cccc(C)c3)n2C)cc1,1,22497*,2,0
O=C(O)c1ccc(COc2ccccc2Cl)cc1,-4,8429,-3,-1
CCSc1nc2c(sc3ccccc32)c(=O)n1C(C)C,0,23016*,0,1
COc1ccc(CC(=O)Nc2ccc(N3CCOCC3)cc2)cc1S(=O)(=O)N1CCOCC1,3,4966,0,0
N#C/C(=C/c1ccc(N2CCCCCC2)o1)c1ccc(Cl)cc1,1,22830*,-4,7
CCCc1[nH]n(-c2nc3ccccc3s2)c(=O)c1C=NCC1CCCO1 (stereo not drawn),6,19952*,-6,5
O=C(O)CSc1nnc(-c2ccncc2)n1CCc1ccccc1,-6,22072*,0,-5
Cc1nc2ccccc2n1C1CC(=O)N(Cc2ccccc2)C1=O (stereo not drawn),-4,23623*,-3,-2
CCSc1nc(C(F)(F)F)cc(=O)n1-c1ccccc1,0,20108*,1,?
Cc1ccc(C(=O)Nc2cc3[nH]c(=O)oc3cc2C)cc1,13,3634,0,0
Cn1c(SCC(=O)NCCc2ccc(S(N)(=O)=O)cc2)nc2ccccc2c1=O,-1,3644,-5,-2
CCOC(=O)n1cnc2nc(N)nc(SC)c21,0,4085,1,0
COc1ccc(N=c2oc3c(OC)cccc3cc2C(=O)NCc2ccco2)c(OC)c1,2,21143*,-11,3
Nc1nonc1C(=O)OCC(=O)N1CCOCC1,-5,20876*,-7,?
CCN(CC)CCn1c(=N)n(CCOc2ccccc2)c2ccccc21,-10,25371*,-12,?
Cc1ccc(CCNC(=O)CCSCc2ccc(Cl)cc2)cc1,-7,2213,-3,0
SMILES,BoNT-F LC inh,Autofluor counter,Anthrax LF inh2,BoNT A protease
O=C(CCn1nnc2ccccc21)Nc1nnc(COc2ccc(F)cc2)s1,-1,21872*,-3,?
O=C1c2ccccc2[C@@H]2C[C@@H](O)[C@H](Nc3cccc(C(F)(F)F)c3)CCN12,1,3390,-8,0
O=c1[nH]cnc2sc3c(c12)CCN(Cc1ccccc1)C3,-3,3721,1,3
CC(NCc1ccc(S(N)(=O)=O)cc1)C(=O)N1c2ccccc2CC1C (stereo not drawn),-4,4147,4,0
COc1ccc(-c2cnc3c(-c4ccc(F)cc4)cnn3c2N)cc1,3,3654,0,-1
O=Cc1ccc(-n2cccn2)cc1,-4,4964,-6,-2
c1ccc(-c2nn[nH]n2)cc1,?,4346,-14,?
CCCNC(=O)C1(O)c2cc(Br)ccc2NC(=O)N1c1ccc(Cl)cc1 (stereo not drawn),16,3906,3,-1
O=C(c1ccc(-c2ccc([N+](=O)[O-])cc2)o1)N1CCCCC1,-5,2824,0,2
COc1ccc(NC(=O)C2(c3ccc(NC(=O)c4ccc(OC(C)=O)cc4)cc3)CCCC2)cc1,1,20395*,0,1
O=c1cc(O)c2c(=O)n(C3CCCCC3)c3ccccc3c2o1,2,22987*,2,0
CCOC(=O)c1ccc[n+](CC(=O)c2ccc(NC(=O)c3ccccc3)cc2)c1,-12,3991,7,5
CSc1nnc(-c2cccn(Cc3ccccc3)c2=O)o1,1,3506,11,1
CCCCNC(=O)c1ccc2c(c1)ncn2C1CCCCC1,-5,3218,5,1
COc1ccc(NC(=O)c2ccc(CN(c3cc(Cl)ccc3C)S(=O)(=O)c3ccccc3)cc2)cc1OC,-11,20845*,-4,-4
COC(=O)C(C)Sc1nc2ccsc2c(=O)n1Cc1ccccc1 (stereo not drawn),-6,3937,-6,-3
CN(C(=O)COC(=O)C1CCN(S(=O)(=O)c2ccc3c(c2)OCCO3)CC1)C1CCS(=O)(=O)C1 (stereo not drawn),?,6080,?,?
CN(C)CCN1C(=O)C(=O)/C(=C(/O)c2ccc(F)cc2)C1c1ccccc1F (stereo not drawn),3,22555*,-10,1
Cc1ccc(C(C(=O)NC2CCCCC2)N(C(=O)Cc2c[nH]c3ccccc23)c2ccccc2)o1 (stereo not drawn),4,20827*,-2,?
O=C(CSCCO)Nc1cccc2ccccc12,-4,22778*,-3,?
COc1ccccc1OCc1nc2ccccc2[nH]1,-5,17050*,-2,-1
CC1CCCC(NC(=S)NC(=O)c2ccco2)C1C (stereo not drawn),-3,8553,2,-2
C=CCn1c(=O)c2ccccc2n2c(SCC(=O)NC)nnc12,-8,2966,-1,-1
O=c1[nH]c2cnn(-c3ccccc3)c2c(=O)n1O,4,3972,-8,0
C=CCN1C(=O)C2(OCCCO2)c2ccccc21,-2,3449,10,-1
SMILES,BoNT-F LC inh,Autofluor counter,Anthrax LF inh2,BoNT A protease
CC1(C)N=C(N)NC(Nc2ccc(Br)cc2)=N1,-3,23628*,-2,-2
OCCN(Cc1ccccc1)Cc1ccccc1O,-1,3502,-4,1
Cc1ccc(S(=O)(=O)CCC(=O)OCC(=O)c2cc(C)n(C)c2C)cc1,-11,6664,-2,-2
O=C/C=C/c1c(-c2ccccc2)cc2oc3ccccc3cc1-2,-57,2790,-14,0
Cc1ccccc1NC(=O)Cc1nc(COC(=O)CSc2ccc(F)cc2)cs1,-3,3954,-3,0
CN1CCN(C(=O)CCNC(=O)Cn2ccc3ccccc3c2=O)CC1,4,6370,-12,2
